Where “and” joins values, the source holds several entries; their conditions need not be identical. Equal values may be shown once. The panel holds about 79,000 compounds, 15% with a hit somewhere; the sample as a whole holds those more often. A number with no mark means an inactive call. Calls of active or inactive are those of the source. Rule as the data show it: active = growth inhibition above about 70%; inactive = the rest.
Assays:
[1] = NCI Yeast Anticancer Drug Screen. Data for the rad50 strain (AID 155);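 also: 0% = growth of vehicle-only cultures of the same strain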; settings: S. cerevisiae rad50 strain growth inhibition; at 50.0 µM; stronger effect = higher value
Summary of the method: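 Cells are treated with compound, grown, and their growth is then scored against vehicle-only cultures of the same repair-deficient yeast strain.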

[2] = NCI Yeast Anticancer Drug Screen. Data for the mec2-1 strain (AID 157); settings: S. cerevisiae mec2-1 strain, at 50.0 µM, stronger effect = higher value
Summary of the method: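 Compounds were applied to mec2-1 yeast cells. Their growth was then compared with that of vehicle-treated cultures to give growth inhibition.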

[3] = NCI Yeast Anticancer Drug Screen. Data for the sgs1 mgt1 strain (AID 161);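 also: 0% = growth of cultures given vehicle only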; settings: S. cerevisiae sgs1 mgt1 strain, at 50.0 µM, stronger effect = higher value
Summary of the method: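 Growth of a repair-deficient yeast mutant was monitored after compound treatment and expressed as inhibition relative to vehicle-treated cultures.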

[4] = NCI Yeast Anticancer Drug Screen. Data for the cln2 rad14 strain (AID 165);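 also: 0% = growth equal to vehicle treated cultures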; settings: S. cerevisiae cln2 rad14 strain, at 50.0 µM, stronger effect = higher value
Summary of the method: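 Strain: cln2 rad14 yeast, altered in cell cycle control and DNA damage repair. Read-out: growth inhibition vs vehicle.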

[5] = NCI Yeast Anticancer Drug Screen. Data for the bub3 strain (AID 167); settings: S. cerevisiae bub3 mutant strain, at 50.0 µM, stronger effect = higher value
Summary of the method: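 Part of a panel of yeast mutants defective in DNA damage repair or cell cycle regulation. Each strain is grown with compound, and inhibition is calculated relative to solvent-treated cultures.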

[6] = NCI Yeast Anticancer Drug Screen. Data for the mlh1 rad18 strain (AID 175); settings: S. cerevisiae mlh1 rad18 strain growth inhibition; at 50.0 µM; stronger effect = higher value
Summary of the method: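 A repair-deficient yeast strain is exposed to test compound, and growth is scored relative to vehicle-treated controls.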

SMILES: O=c1[nH]cc(N=Cc2ccccc2Cl)c(=O)[nH]1.[Cl][Pt][Cl]
- growth inhibition [1]: 20.4%
- growth inhibition [2]: -5.75%
- growth inhibition [3]: -18.1%
- growth inhibition [4]: 1.95%
- growth inhibition [5]: 1.55%
- growth inhibition [6]: -9.05%

SMILES: CC1(C)CN1C1=C(Br)C(=O)C(N2CC2(C)C)=C(Br)C1=O
- growth inhibition [1]: 18.8%
- growth inhibition [2]: 0.9%
- growth inhibition [3]: 7.75%
- growth inhibition [4]: 9.9%
- growth inhibition [5]: -0.65%
- growth inhibition [6]: 30.1%

SMILES: COc1ccc2c3c([nH]c2c1)C(C)N(C)CC3 (stereo not drawn)
- growth inhibition [1]: 16.4%
- growth inhibition [2]: 1.85%
- growth inhibition [3]: -10.7%
- growth inhibition [4]: -5.05%
- growth inhibition [5]: 43.4%
- growth inhibition [6]: -16.9%

SMILES: Cc1ccc(O)c(Cl)c1
- growth inhibition [1]: -1%
- growth inhibition [2]: 5.4%
- growth inhibition [3]: -19.4%
- growth inhibition [4]: -11.7%
- growth inhibition [5]: 0.15%
- growth inhibition [6]: 38%

SMILES: Cc1ccc(N2CC=C(c3ccccc3)OP2(=O)N(CCCl)CCCl)cc1 (stereo not drawn)
- growth inhibition [1]: 76.8% (active)
- growth inhibition [2]: 84.8% (active)
- growth inhibition [3]: 75.4% (active)
- growth inhibition [4]: 80.7% (active)
- growth inhibition [5]: 87.9% (active)
- growth inhibition [6]: 70.2% (active)

SMILES: N#CCCCl
- growth inhibition [1]: -13.7%
- growth inhibition [2]: -1.9%
- growth inhibition [3]: 13.6%
- growth inhibition [4]: -23.4%
- growth inhibition [5]: -1.65%
- growth inhibition [6]: -19.8%

SMILES: CCCNC(Cc1ccccc1)c1ccccc1 (stereo not drawn)
- growth inhibition [1]: -7.95%
- growth inhibition [2]: -9.25%
- growth inhibition [3]: 3.4%
- growth inhibition [4]: -10.1%
- growth inhibition [5]: -0.7%
- growth inhibition [6]: -1%

SMILES: NC(=O)c1ccc([As](O)O)cc1N
- growth inhibition [1]: -0.05%
- growth inhibition [2]: -4.9%
- growth inhibition [3]: -12.5%
- growth inhibition [4]: -4.75%
- growth inhibition [5]: -11.5%
- growth inhibition [6]: -9.1%

SMILES: CC(NC1=NCCO1)c1ccccc1Cl (stereo not drawn)
- growth inhibition [1]: -8.85%
- growth inhibition [2]: -29%
- growth inhibition [3]: 5.45%
- growth inhibition [4]: -27.9%
- growth inhibition [5]: -12.9%
- growth inhibition [6]: -48%

SMILES: O=c1cc[cH-]o1.[C-]#[O+].[C-]#[O+].[C-]#[O+].[C-]#[O+].[C-]#[O+].[C-]#[O+].[CH-]=O.[Co+2].[Co]
- growth inhibition [1]: -14.5% and -3.2%
- growth inhibition [2]: -4.15% and 4.75%
- growth inhibition [3]: 0.5% and -6.75%
- growth inhibition [4]: -10.5% and 6.25%
- growth inhibition [5]: -8.4% and 21.8%
- growth inhibition [6]: 9.6% and 4.05%

SMILES: Cc1nc([N+](=O)[O-])c([N+](=O)[O-])n1CC(O)CCl (stereo not drawn)
- growth inhibition [1]: 3.85%
- growth inhibition [2]: -12.4%
- growth inhibition [3]: 4.2%
- growth inhibition [4]: 14.9%
- growth inhibition [5]: -28.1%
- growth inhibition [6]: 20.4%

SMILES: CCCCOP(=O)(NCCOC)OCCCC
- growth inhibition [1]: -0.05%
- growth inhibition [2]: 8.05%
- growth inhibition [3]: -3.1%
- growth inhibition [4]: 6.9%
- growth inhibition [5]: 5.25%
- growth inhibition [6]: 10.2%

SMILES: O=C1NC(=O)C2(OC3c4ccccc4C=CN3C3=C2C(=O)CCC3)C(=O)N1 (stereo not drawn)
- growth inhibition [1]: 11.5%
- growth inhibition [2]: 1.8%
- growth inhibition [3]: -6.1%
- growth inhibition [4]: 52.4%
- growth inhibition [5]: 10.1%
- growth inhibition [6]: 7.4%

SMILES: CCOC(=O)CC(=Nc1cc(C)on1)N(CC)CC
- growth inhibition [1]: 0.95%
- growth inhibition [2]: -19.2%
- growth inhibition [3]: 6.3%
- growth inhibition [4]: 9.95%
- growth inhibition [5]: -9.75%
- growth inhibition [6]: -17.1%

SMILES: CC(Br)C(=O)NC(C)C(=O)O (stereo not drawn)
- growth inhibition [1]: -19.6% and -15.2%
- growth inhibition [2]: -16.6% and -19.9%
- growth inhibition [3]: -12.4%
- growth inhibition [4]: 5.75%
- growth inhibition [5]: -17.6%
- growth inhibition [6]: -28.6% and -21.2%

SMILES: CC(=O)OC1[C@H](n2ccnc2)C[C@H]2[C@@H]3CC=C4CC(N5CCCC5)CC[C@]4(C)[C@H]3CC[C@]12C (stereo partly drawn)
- growth inhibition [1]: 2.1%
- growth inhibition [2]: -9.1%
- growth inhibition [3]: -29.9%
- growth inhibition [4]: 7.05%
- growth inhibition [5]: -48.8%
- growth inhibition [6]: -55.4%

SMILES: CC(O)C[As](=O)(O)c1ccccc1Cl (stereo not drawn)
- growth inhibition [1]: 2.85%
- growth inhibition [2]: 25.5%
- growth inhibition [3]: -17.3%
- growth inhibition [4]: -2.55%
- growth inhibition [5]: 14.4%
- growth inhibition [6]: -16.6%

SMILES: c1ccc(C[P+]2(c3ccccc3)CCCCC2)cc1
- growth inhibition [1]: -12.7%
- growth inhibition [2]: -1.05%
- growth inhibition [3]: -0.55%
- growth inhibition [4]: -22.6%
- growth inhibition [5]: -4.95%
- growth inhibition [6]: 3.1%

SMILES: CCOP(=O)(CC)C(Cl)(Cl)Cl (stereo not drawn)
- growth inhibition [1]: 2.4%
- growth inhibition [2]: -18.5%
- growth inhibition [3]: -5.95%
- growth inhibition [4]: -24.1%
- growth inhibition [5]: 6.05%
- growth inhibition [6]: -2.2%

SMILES: CCOC(=O)CC1=N/C(=N/C(=N)N[N+](=O)[O-])SC1
- growth inhibition [1]: 7.45%
- growth inhibition [2]: -5.3%
- growth inhibition [3]: 10.4%
- growth inhibition [4]: 7.6%
- growth inhibition [5]: 15.3%
- growth inhibition [6]: 16%

SMILES: NC(=S)Nc1ccccc1
- growth inhibition [1]: 9.75%
- growth inhibition [2]: -18%
- growth inhibition [3]: -24.4%
- growth inhibition [4]: -11.1%
- growth inhibition [5]: 8.65%
- growth inhibition [6]: 5.6%

SMILES: CC1CC2OC(=O)C(CN3CC3)C2CC2(C)C(O)CC(O)C12 (stereo not drawn)
- growth inhibition [1]: 32.2%
- growth inhibition [2]: 30.3%
- growth inhibition [3]: 32.5%
- growth inhibition [4]: -4.1%
- growth inhibition [5]: 10.3%
- growth inhibition [6]: 26.1%

SMILES: CC1(C)N=C(N)N=C(N)N1c1ccc(CCc2ccc(Cl)c(S(=O)(=O)F)c2)c(Cl)c1
- growth inhibition [1]: 99.3% (active)
- growth inhibition [2]: 99.5% (active)
- growth inhibition [3]: 99.3% (active)
- growth inhibition [4]: 93.8% (active)
- growth inhibition [5]: 98.3% (active)
- growth inhibition [6]: 99.7% (active)

SMILES: [Cl][Ni][Cl].[NH-]C1CCCCC1[NH-].[NH-]C1CCCCC1[NH-] (stereo not drawn)
- growth inhibition [1]: -22.9%
- growth inhibition [2]: -6.45%
- growth inhibition [3]: 0.85%
- growth inhibition [4]: -18.6%
- growth inhibition [5]: 11.8%
- growth inhibition [6]: -1.85%

SMILES: O=[N+]([O-])O.[NH-]C1CCCCC1[NH-].[NH-]C1CCCCC1[NH-].[OH-].[OH-].[Pt+4].[Pt+4] (stereo not drawn)
- growth inhibition [1]: 49.8%
- growth inhibition [2]: -4.8%
- growth inhibition [3]: -29.3%
- growth inhibition [4]: -5.45%
- growth inhibition [5]: -41%
- growth inhibition [6]: 30.2%

SMILES: CC1(C)OCC(C2NC2C2COC(C)(C)O2)O1 (stereo not drawn)
- growth inhibition [1]: -4.55%
- growth inhibition [2]: -6.85%
- growth inhibition [3]: -11.1%
- growth inhibition [4]: -40.4%
- growth inhibition [5]: -10.9%
- growth inhibition [6]: 6.5%

SMILES: NC1(P(=O)(O)O)CCCCC1
- growth inhibition [1]: 2.5%
- growth inhibition [2]: -3%
- growth inhibition [3]: -22.4%
- growth inhibition [4]: -52%
- growth inhibition [5]: -31.6%
- growth inhibition [6]: -10.5%

SMILES: C[N+](C)(C)NP(=O)(N[N+](C)(C)C)c1ccccc1
- growth inhibition [1]: 3.2%
- growth inhibition [2]: -8.15%
- growth inhibition [3]: -19.3%
- growth inhibition [4]: 11.6%
- growth inhibition [5]: 1.95%
- growth inhibition [6]: -11.1%

SMILES: COc1ccc2[nH]cc(CCN)c2c1
- growth inhibition [1]: 3.95%
- growth inhibition [2]: -12.4%
- growth inhibition [3]: -13.5%
- growth inhibition [4]: -10.4%
- growth inhibition [5]: 3.6%
- growth inhibition [6]: -24.1%

SMILES: COC(=O)c1cccc(S(=O)(=O)F)c1
- growth inhibition [1]: -9.85%
- growth inhibition [2]: -5.05%
- growth inhibition [3]: -15.7%
- growth inhibition [4]: -13.4%
- growth inhibition [5]: 20.1%
- growth inhibition [6]: -28.4%

SMILES: O=C(CCC(=O)Oc1ccc(S(=O)(=O)F)cc1)Oc1ccc(S(=O)(=O)F)cc1
- growth inhibition [1]: 49.1%
- growth inhibition [2]: 15.3%
- growth inhibition [3]: 44.3%
- growth inhibition [4]: 26.1%
- growth inhibition [5]: 7.65%
- growth inhibition [6]: 9.8%

SMILES: CC(OC(N)=O)C(F)(F)C(F)F (stereo not drawn)
- growth inhibition [1]: -26.6%
- growth inhibition [2]: -9.15%
- growth inhibition [3]: 1.35%
- growth inhibition [4]: -39.2%
- growth inhibition [5]: -12.8%
- growth inhibition [6]: -1.85%

SMILES: C[n+]1c[se]cn1
- growth inhibition [1]: -2.9%
- growth inhibition [2]: 9.25%
- growth inhibition [3]: -8.2%
- growth inhibition [4]: 1.2%
- growth inhibition [5]: -14.1%
- growth inhibition [6]: 0.55%

SMILES: CC(C)(C)c1ccc(C(C)(C)OO)cc1
- growth inhibition [1]: 31.6%
- growth inhibition [2]: -0.7%
- growth inhibition [3]: 18.3%
- growth inhibition [4]: 12.3%
- growth inhibition [5]: 10.2%
- growth inhibition [6]: 6.2%

SMILES: O=C1CC2(CCNCC2)C(=O)N1N1CCOCC1
- growth inhibition [1]: 19.6%
- growth inhibition [2]: -0.15%
- growth inhibition [3]: 5.4%
- growth inhibition [4]: 7.55%
- growth inhibition [5]: 2.6%
- growth inhibition [6]: 6%

SMILES: CC(C)(C)C1COP(=S)(C(C)(C)C)OC1 (stereo not drawn)
- growth inhibition [1]: -8.3%
- growth inhibition [2]: -5.6%
- growth inhibition [3]: -0.55%
- growth inhibition [4]: -20.5%
- growth inhibition [5]: -0.5%
- growth inhibition [6]: -5.15%

SMILES: O=C=Nc1cccc(S(=O)(=O)F)c1
- growth inhibition [1]: 56.8%
- growth inhibition [2]: 4.15%
- growth inhibition [3]: 26%
- growth inhibition [4]: 28.4%
- growth inhibition [5]: 33.9%
- growth inhibition [6]: 11.9%

SMILES: COC(=O)C1C(O)C(C)C(O)C(C)/C=C\C=C(C)C(=O)Nc2c(C)c(OC(C)=O)c3c(c2O)C(=O)C(C)=C2OCOC(=C23)C(C)=CC(C)(O)C(O)C(C)C1O (stereo not drawn)
- growth inhibition [1]: 11.9% and -16.8% and 23.8%
- growth inhibition [2]: -15.7% and -27.9% and -5.4%
- growth inhibition [3]: 12.1% and -26.9% and 3.05%
- growth inhibition [4]: -10.2% and -5.2% and 9.2%
- growth inhibition [5]: 26.9% and -13.5% and 10%
- growth inhibition [6]: 16.6% and -24.6% and 19.4%

From PubChem BioAssay (NCI)
